According to PubChem BioAssay AID1063 (University of Pittsburgh Molecular Library Screening Center, 2008):
Among all 200,000 compounds or so, about 18,000 (9%) were called active. This is one part of a sample in which actives are shown more often than they occur. Values without a mark were called inactive. No stated cut-off is given here; in the data, active means inhibition above about 50%; inactive means the rest.

Experiment: antileishmanial activity against promastigotes – primary screen (AID 1063);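 further: promastigotes grown with compound for 44 hours at 28 °C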
Details: Leishmania major promastigotes, resazurin fluorescence viability; at 10 µM; stronger effect = higher value

SMILES	inhibition
Cn1cnnc1Sc1ccc(S(C)(=O)=O)cc1[N+](=O)[O-]	-6.44%
O=C(ON=C1CCN(S(=O)(=O)c2ccccc2)CC1)c1ccc(Cl)cc1	-6.64%
S=C(NCC1CCCO1)N1CCN(c2ccc(Cl)c(Cl)c2)CC1 (stereo not drawn)	17.8%
CCOc1cc(N2CCOCC2)c(OCC)cc1NC(=O)COc1cccc2cccnc12	100% (active)
C=C1C2C[C@H](O)C(C)(C)[C@@]2(O)[C@H](O)C[C@]23C[C@@](C)(O)[C@H](CC[C@H]12)[C@H]3O (stereo partly drawn)	-5.47%
CCc1ccc(Nc2nnc(SCC(=O)c3ccc4c(c3)NC(=O)CO4)s2)cc1	-5.5%
CCNC(=O)CSc1nc(-c2ccccc2)cs1	3.19%
O=C1N(Cc2ccc3c(c2)OCO3)c2ccccc2C1(O)c1c[nH]c2ccccc12 (stereo not drawn)	88.9% (active)
O=C(NC(Nc1nc2ccc([N+](=O)[O-])cc2s1)(C(F)(F)F)C(F)(F)F)c1ccccc1	100% (active)
COc1ccc(N2CCN(C(=O)COc3ccc4c(C)cc(=O)oc4c3)CC2)cc1	1.16%
c1ccc(-c2cc(N3CCCCC3)c3ccccc3n2)cc1	43.1%
O=C(NCC1CCN(Cc2ccccc2Cl)CC1)Nc1cccc(Cl)c1	76.4% (active)
CC(C)(C)SCCNC(=O)c1cccc([N+](=O)[O-])c1	45.2%
Fc1ccc2nc(Nc3nc4c(s3)CCCC4)sc2c1	77.9% (active)
CC(C)(C)C(=O)N(Cc1ccccc1)c1ccccn1	-4.68%
CCOC(=O)CSc1nc2c(c(=O)n(C)c(=O)n2C)n1Cc1ccccc1F	-9.26%
CCc1ccccc1NC(=O)CN(C)C(=O)COc1ccc(C)nc1[N+](=O)[O-]	57.1% (active)
O=C(c1ccc2ccccc2n1)N1CCN(c2ccccc2Cl)CC1	-3.63%
CC1CCCCN1CC(=O)NCc1ccc2c(c1)OCO2 (stereo not drawn)	4.4%
Cc1ccccc1Nc1nc(N)nc(CSc2nnc3ccccn23)n1	-7.89%
Cc1cccc(OCC(O)Cn2c(=N)n(CCN3CCOCC3)c3ccccc32)c1 (stereo not drawn)	10.1%
CCOC(=O)C1C(c2ccc(Cl)cc2)NC(=S)NC1(O)C(F)(F)F (stereo not drawn)	-2.87%
COC(C(=O)NCc1ccccc1C)c1ccccc1 (stereo not drawn)	-3.9%
CO/N=C/c1cn(-c2ccc(Cl)cc2)nn1	-1.77%

SMILES	inhibition
Cc1ccc(NC(=O)C2(N3CCC3=O)CCCCC2)cc1	-5.4%
CCC(C)(C)n1nnnc1C(c1cccs1)N1CCN(Cc2ccccc2)CC1 (stereo not drawn)	50.4% (active)
COC(=O)c1cc(Cl)c(NC(=O)c2ccco2)cc1OC	8.8%
Cc1ccc2[nH]c(C)c(CCNC(=O)NC3CCCCC3)c2c1	5.48%
CCOC(=O)C1(Cc2ccc(Cl)cc2)CCN(C(=O)C2=NNC(=O)CC2)CC1	0.36%
COc1ccc(N(C)S(=O)(=O)c2cccc3nsnc23)cc1	-1.4%
CCc1nc2oc3ccccc3c(=O)c2c(=O)n1Cc1ccc(OC)cc1	8.88%
Cc1cccc(NC(=S)Nc2ccc(Cl)c(Cl)c2)c1	33.5%
OCCC1CN(Cc2cccc(O)c2)CCN1CCc1ccccc1 (stereo not drawn)	-0.63%
COc1ccc(CN(C)C(=S)Nc2ccc(Cl)cc2Cl)cc1	4.79%
CCOC(=O)c1cc(C#N)c(N2CCCCC2)nc1-c1ccccc1	53.9% (active)
CCc1n[nH]c(=S)n1/N=C/c1c[nH]c2ccc(Br)cc12	11.7%
O=C(CC(=O)Nc1ccc(Cl)c(Cl)c1)N/N=C/c1ccc(O)cc1	59.3% (active)
Cc1cc(C)nc(N/N=C/c2c(C)oc3ccccc23)n1	3.92%
CCOC(=O)c1ccc(NNC(C)=O)c([N+](=O)[O-])c1	-5.16%
O=C(O)CCc1nc2cc(Cl)ccc2n(Cc2ccccc2)c1=O	-0.11%
Nc1c(C(=O)NCc2ccccc2)nnn1Cc1cccc(Cl)c1	-2.28%
O=C(CN1CCOCC1)Nc1ccccc1	-4.08%
CC(C)CCN1CCN(Cc2cn[nH]c2C2CCCCC2)CC1CCO (stereo not drawn)	24.3%
COc1ccc(S(=O)(=O)N2CCN(C(=O)c3cc(C)oc3C)CC2)cc1	8.89%
Cc1cc(C)n(Cc2cnc(N3CCOCC3)s2)n1	0.31%
Cn1c(N)c(C(=O)COC(=O)c2ccccc2NCc2ccco2)c(=O)n(C)c1=O	-3.53%
O=C(CC1C(=O)NCCN1Cc1ccc(-c2ccccc2)cc1)NCc1ccncc1 (stereo not drawn)	-2.72%
CCc1ccc2ncc(C(=O)c3ccccc3)c(N3CCOCC3)c2c1	10.5%

SMILES	inhibition
Cc1ncoc1C(=O)N1CCCC(C(=O)c2ccc3c4c(cccc24)CC3)C1 (stereo not drawn)	5.73%
CCOC(=O)c1sc(C)c2c1NC(C)(c1cccc3ccccc13)NC2=O (stereo not drawn)	97.3% (active)
O=C(NCCc1ccc(F)cc1)c1n[nH]c2ccccc12	3.08%
CCn1c(SCC(=O)c2ccc3ccccc3c2)nnc1-c1cccs1	-1.02%
CCOC(=O)N/N=C/c1cn(Cc2ccccc2Cl)c2ccccc12	83.9% (active)
COc1ccc(NC(=O)Nc2ccc3nsnc3c2)cc1	5.81%
CC1(C)C(=O)Nc2ccccc2N1C(=O)COC(=O)Cn1cnc2ccccc2c1=O	-3.68%
Cc1ccc(-c2nc(C#N)c(NCCCn3ccnc3)o2)cc1	2.16%
O=C(NNC(=O)C1C2CCC(C2)C1C(=O)O)c1ccc(Cl)cc1 (stereo not drawn)	-5.41%
CCOC(=O)c1cnc(-n2nc(C)cc2C)nc1NNc1cc(C)nc(-c2ccccc2)n1	100% (active)
COc1cc2c(cc1OC)C(Nc1ccc(S(N)(=O)=O)cc1)=NC(C)(C)C2	-2.7%
CCCc1[nH]nc2c1C(c1ccc(Br)s1)C(C#N)=C(N)O2 (stereo not drawn)	100% (active)
CN(C)c1ccc(/C=N/N(Cc2ccccc2)c2ccccc2)cc1	3.58%
O=C(N/N=C/c1ccccn1)c1ccc(S(=O)(=O)N2CCCCCC2)cc1	-3.79%
Cc1cc(NC(=O)CN2C(=O)NC(CCc3ccccc3)C2=O)no1 (stereo not drawn)	4.06%
COC(c1ccccc1)c1nnc(CCC(=O)N2CCN(CCOc3ccccc3)CC2)o1 (stereo not drawn)	-4.38%
CCc1cccc2c(C=C(C#N)C#N)cn(CC(=O)N3CCCCC3)c12	78% (active)
CCOc1cc(NS(=O)(=O)c2ccc(OC)cc2)c(OCC)cc1NC(C)=O	-2.08%
CN(C)C(=O)c1nc2ccc(Cl)cn2c1CN1CCN(c2ncccn2)CC1	7.72%
O=C(Nc1ccc2c(c1)CCC2)c1cccc(S(=O)(=O)Nc2ccccc2Cl)c1	95.5% (active)
Cc1cccc(N2CCN(c3ccc(NC(=O)/C=C\C(=O)O)cc3)CC2)c1	-2.44%
OCCCC1CCCCN1Cc1nc(Cc2ccccc2Cl)no1 (stereo not drawn)	-4.56%
CCCCn1c(N)c(N2CCOCC2)c(=O)n(CC(=O)NCCc2ccccc2)c1=O	1.59%
CCN(CC)CCNC(=O)c1ccc(NC(=O)c2c(F)cccc2Cl)cc1	7.35%

SMILES	inhibition
C=CS(=O)c1sc(Cl)c(N2CCOCC2)c1[N+](=O)[O-] (stereo not drawn)	20.9%
CCOc1cccc2c1OC1(CCCCC1)N1N=C(c3cccnc3)CC21 (stereo not drawn)	57.3% (active)
COc1cccc(NC(=S)N(CCc2c(C)[nH]c3ccccc23)Cc2ccco2)c1	19.9%
CC(CC(=O)O)CC(=O)NNC(=O)c1cccc(Br)c1 (stereo not drawn)	-4.63%
CC(=O)Nc1ccc(C(=O)CSc2nc3ccc(C)cc3[nH]2)cc1	52.9% (active)
CN1CCC(=NNC(=O)CN(c2cccc(Cl)c2)S(C)(=O)=O)CC1	-4.77%
O=C(N/N=C/c1ccc2c(c1)OCO2)C(=O)N1CCCC1	-3.67%
Cc1ccc(C)n1C(Cc1ccccc1)C(=O)O (stereo not drawn)	-7.64%
CCCCC(=O)NNC(=S)NC(=O)C(c1ccccc1)c1ccccc1	22.8%
CCOC(=O)C1C(=O)C=C(c2ccc(OC)cc2)CC1c1ccco1 (stereo not drawn)	0.83%
Cc1cccc(N2Cc3ccccc3C2=NC(=O)c2ccc(Cl)nc2)c1	4.02%
CC1(C)CCCC2=C1CC1C(=O)N(c3ccccc3)C(=O)C1C2 (stereo not drawn)	4.86%
CN(C)S(=O)(=O)N1CCN(c2ccc([N+](=O)[O-])cc2)CC1	-7.87%
O=C(/C=C/c1ccccc1Cl)Nc1ccc(S(=O)(=O)Nc2ncccn2)cc1	-5.22%
COc1ccc(NC(=O)Nc2ccc3nc(C)c(C)nc3c2)cc1	6.7%
O=C(CCCN1C(=O)/C(=C/c2ccco2)SC1=S)Nc1ccccc1	10.2%
C/C(=N\N=C(N)N)c1ccc(Cl)cc1	98.8% (active)
COC(=O)Cn1c(=NC(=O)c2cc(OC)c(OC)c(OC)c2)sc2cc(OC)ccc21	55.3% (active)
COc1ccc(/C=C/C(=O)Nc2ccc3c(c2)OCCO3)cc1OC	13.8%
CCCCOc1ccc(-c2nnc(-c3ccco3)o2)cc1	-7.38%
CCN(C(=O)COC(=O)/C=C/c1nc2ccccc2s1)C1CCS(=O)(=O)C1 (stereo not drawn)	-2.12%
